Activity calls are given as the source filed them.

Assay [1] is described as follows: optical density shifts of acrAB sulA E. coli – strain DRC41, OD650, 48 h, E. coli filamentation inducer project, primary screen (AID 1152).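 Also: E. coli MC1000 strain DRC41 lacking acrAB efflux pump and sulA.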 The following applies: higher = more signal, called active from +8 up or from −8 down.
Assay [2] can be described thus: probe aLefty1 binding on compound microarray – biochemical, small-molecule microarray, 635/667 nm fluorescence, primary screen (AID 1153).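 Also: score merges spot fluorescence with signal-to-noise ratio from the scanned slide images.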 Conditions: higher = more signal.
Assay [3] can be described thus: plasmodial surface anion channel blockers, osmotic lysis – cell-based, P. falciparum Indochina, OD700, 1 h, primary screen (AID 1154). The following applies: P. falciparum Indochina infected RBC osmotic lysis, higher = more signal, called active from +8 up or from −8 down.
Assay [4] can be described thus: plasmodial surface anion channel blockers, osmotic lysis – cell-based, P. falciparum Indochina, OD700, 2 h, primary screen (AID 1155).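 Also: lysis reports solute entry through the parasite surface anion channel PSAC.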 The following applies: P. falciparum Indochina infected erythrocytes, higher = more signal, called active from +8 up or from −8 down.
The nature of assay [5]: changes in parasitized red cell lysis, either direction – P. falciparum Indochina, OD700, 3 h, PSAC antagonist project, primary screen (AID 1156). The following applies: P. falciparum-infected erythrocytes, osmotic lysis, higher = more signal, called active from +8 up or from −8 down.
The nature of assay [6]: plasmodial surface anion channel blockers, osmotic lysis – cell-based, P. falciparum Indochina, OD700, 18 h, primary screen (AID 1157). The following applies: P. falciparum Indochina infected erythrocytes, osmotic lysis OD700, 18 h; higher = more signal, called active from +8 up or from −8 down.
Assay [7] can be described thus: S6 kinase pathway phospho-S6 level changes – cell-based, A549, cytoblot, luminescence, serum-stimulated, primary screen (AID 1158).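 Also: serum-stimulated A549 lung adenocarcinoma cells; signal is phosphorylated S6 detected by cytoblot immunostaining with HRP secondary.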 Conditions: 5 h, higher = more signal.
Assay [8] addresses NADPH oxidase 2 (Homo sapiens) (UniProt P04839). Description: compounds shifting NOX2 Amplex Red fluorescence – cell-based, HEK293-NOX2, PMA-stimulated, NOX inhibitor project, primary screen (AID 1159). Also: test concentration not given here. Conditions: 45 min, higher = more signal, called active from +8 up or from −8 down.
Assay [9] addresses NADPH oxidase 4 (Homo sapiens) (UniProt Q9NPH5). Description: compounds shifting NOX4 Amplex Red fluorescence – cell-based, HEK293-NOX4, tetracycline-induced, NOX inhibitor project, primary screen (AID 1160). The following applies: HEK293-NOX4, Amplex Red H2O2 fluorescence, 45 min; higher = more signal, called active from +8 up or from −8 down.
Assay [10] has as its target NADPH oxidase 5 (Homo sapiens) (UniProt Q96PH1). Nature of the assay: compounds shifting NOX5 Amplex Red fluorescence – cell-based, HEK293-NOX5, NOX inhibitor project, primary screen (AID 1161). The following applies: HEK293-NOX5, ionomycin, 45 min, higher = more signal.
Assay [11] can be described thus: compound effects on lung adenocarcinoma cell viability – A549, calcein-AM fluorescence, 48 h, basal, profiling panel (AID 1162). Also: test concentration not given here. Conditions: higher = more signal.
A short description of assay [12]: compound effects on differentiated 3T3-L1 adipocyte viability – cell-based, 3T3-L1 adipocytes, calcein-AM fluorescence, 48 h, basal, profiling panel (AID 1163). Also: test concentration not given here. The following applies: 3T3-L1 adipocytes viability, higher = more signal.
The nature of assay [13]: compound effects on hepatocellular carcinoma cell viability – HepG2, calcein-AM fluorescence, 48 h, basal, profiling panel (AID 1164). Also: test concentration not given here. The following applies: higher = more signal.
Assay [14] in a line: compound effects on multiple myeloma cell viability – MM1S, calcein-AM fluorescence, 48 h, basal, profiling panel (AID 1165). Also: test concentration not given here. Conditions: higher = more signal.
Assay [15] in a line: calcein-AM signal in unstimulated myeloma cells – cell-based, calcein-AM fluorescence, 48 h, PK04 Diversity Set, profiling panel (AID 1166).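 Also: cells grown under basal conditions without added stimulus; test concentration not given here.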 Conditions: RPMI8226 myeloma viability, higher = more signal.
Assay [16] is described as follows: JC-1 mitochondrial signal, unstimulated HepG2 cells – cell-based, JC-1 fluorescence, 24 h, 100 nL compound, profiling panel (AID 1167). Also: test concentration not given here. The following applies: HepG2 mitochondrial potential, higher = more signal.
The nature of assay [17]: JC-1 mitochondrial signal, unstimulated adipocytes – cell-based, JC-1 fluorescence, 3T3-L1 adipocytes, 24 h, 100 nL compound, profiling panel (AID 1168). Also: test concentration not given here. The following applies: JC-1 mitochondrial fluorescence, higher = more signal, called active from +8 up or from −8 down.
Assay [18] is described as follows: JC-1 mitochondrial signal, unstimulated myeloma cells – cell-based, JC-1 fluorescence, RPMI8226, 24 h, 100 nL compound, profiling panel (AID 1169). Also: test concentration not given here. Conditions: JC-1 mitochondrial potential fluorescence, higher = more signal.
The nature of assay [19]: JC-1 mitochondrial signal, unstimulated MM1S myeloma – cell-based, JC-1 fluorescence, 24 h, 100 nL compound, profiling panel (AID 1170). Also: test concentration not given here. The following applies: MM1S mitochondrial potential, higher = more signal.
Assay [20] is described as follows: resazurin metabolic signal in A549 cells – cell-based, resazurin fluorescence, 24 h, PK04 Diversity Set, profiling panel (AID 1171). Also: test concentration not given here. Conditions: A549 viability, higher = more signal, called active from +8 up or from −8 down. (In general: Alamar Blue is a resazurin reagent that responds to reducing activity.)

NADPH oxidase 4 (Homo sapiens), sequence (Q9NPH5 whole entry, looked up): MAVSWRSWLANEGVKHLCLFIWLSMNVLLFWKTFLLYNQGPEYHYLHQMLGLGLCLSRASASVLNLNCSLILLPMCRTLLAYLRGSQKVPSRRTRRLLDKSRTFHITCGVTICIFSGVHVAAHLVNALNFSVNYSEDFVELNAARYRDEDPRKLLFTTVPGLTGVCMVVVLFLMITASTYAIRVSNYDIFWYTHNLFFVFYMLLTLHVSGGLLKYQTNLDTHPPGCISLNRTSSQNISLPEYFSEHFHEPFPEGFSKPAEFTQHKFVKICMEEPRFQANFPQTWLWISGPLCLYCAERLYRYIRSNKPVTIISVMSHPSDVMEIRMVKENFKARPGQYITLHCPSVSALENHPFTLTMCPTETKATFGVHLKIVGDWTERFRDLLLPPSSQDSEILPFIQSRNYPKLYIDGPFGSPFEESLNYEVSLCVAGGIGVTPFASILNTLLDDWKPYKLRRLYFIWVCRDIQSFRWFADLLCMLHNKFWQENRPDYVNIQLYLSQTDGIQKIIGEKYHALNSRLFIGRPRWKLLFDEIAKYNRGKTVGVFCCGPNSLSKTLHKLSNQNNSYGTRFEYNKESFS
NADPH oxidase 5 (Homo sapiens), sequence (Q96PH1 whole entry, looked up): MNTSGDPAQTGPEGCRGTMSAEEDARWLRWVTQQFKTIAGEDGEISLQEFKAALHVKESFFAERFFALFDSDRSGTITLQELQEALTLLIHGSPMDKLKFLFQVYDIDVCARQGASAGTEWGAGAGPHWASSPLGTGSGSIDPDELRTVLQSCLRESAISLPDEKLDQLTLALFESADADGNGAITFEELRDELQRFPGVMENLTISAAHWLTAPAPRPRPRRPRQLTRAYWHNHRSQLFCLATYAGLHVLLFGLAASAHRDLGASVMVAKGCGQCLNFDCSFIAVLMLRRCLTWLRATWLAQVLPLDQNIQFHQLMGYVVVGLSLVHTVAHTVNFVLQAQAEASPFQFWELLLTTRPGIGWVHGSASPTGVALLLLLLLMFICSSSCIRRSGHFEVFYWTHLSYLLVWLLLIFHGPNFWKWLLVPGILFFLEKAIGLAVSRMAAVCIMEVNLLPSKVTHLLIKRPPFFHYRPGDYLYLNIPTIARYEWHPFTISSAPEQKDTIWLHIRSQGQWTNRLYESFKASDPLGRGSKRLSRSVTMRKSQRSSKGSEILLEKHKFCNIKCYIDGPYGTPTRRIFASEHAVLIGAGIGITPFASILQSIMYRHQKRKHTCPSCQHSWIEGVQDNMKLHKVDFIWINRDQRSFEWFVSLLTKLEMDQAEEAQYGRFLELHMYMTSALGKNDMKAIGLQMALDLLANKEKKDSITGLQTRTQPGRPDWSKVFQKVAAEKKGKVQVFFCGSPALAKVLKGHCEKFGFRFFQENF
NADPH oxidase 2 (Homo sapiens), sequence (P04839 whole entry, looked up): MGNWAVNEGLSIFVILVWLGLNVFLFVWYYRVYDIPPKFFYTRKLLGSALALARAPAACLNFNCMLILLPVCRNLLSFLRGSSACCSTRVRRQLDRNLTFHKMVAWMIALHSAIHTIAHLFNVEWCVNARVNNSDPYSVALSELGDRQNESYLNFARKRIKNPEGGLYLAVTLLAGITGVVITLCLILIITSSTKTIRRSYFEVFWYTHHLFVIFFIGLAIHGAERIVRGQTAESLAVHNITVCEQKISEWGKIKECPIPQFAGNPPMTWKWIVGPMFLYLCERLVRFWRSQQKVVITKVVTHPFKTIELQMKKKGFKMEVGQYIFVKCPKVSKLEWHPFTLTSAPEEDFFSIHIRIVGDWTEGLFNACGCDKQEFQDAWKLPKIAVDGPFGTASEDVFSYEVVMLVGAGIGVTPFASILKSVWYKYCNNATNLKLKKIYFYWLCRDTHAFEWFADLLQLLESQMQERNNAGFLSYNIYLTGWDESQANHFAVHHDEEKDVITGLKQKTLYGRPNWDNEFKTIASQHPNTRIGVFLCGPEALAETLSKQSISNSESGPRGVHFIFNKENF

As to `CO[C@H]1O[C@H](CO)[C@@H](OC(=O)Nc2ccc(C#N)cc2)[C@@H]2OC(=O)[C@H](Cc3cccc(Br)c3)C/C=C/C[C@@H](Cc3cccc(Br)c3)C(=O)O[C@@H]12`, the z-score was 0.766 (inactive) in assay [1]; 1.52 (inactive) in [3]; -0.178 (inactive) in [4]; 0.842 (inactive) in [5]; 0.558 (inactive) in assay [6]; -0.257 in [7]. Further, the z-score in assay [8] is -1.59 (inactive); in assay [9], 0.311 (inactive); in [10], -0.214; in [11], 1.31; in [12], 0.685; in assay [13] it was 1.29. For the same compound, the z-score in assay [14] is -1.71; in assay [15], -0.487; in [16], 1.73; in [17], 1.74 (inactive); in assay [18], -0.579; in assay [19], -0.935. For the same compound, the z-score in [20] was -2.28 (inactive). In assay [2], the composite z-score was determined as 0.941.
With `COC(=O)c1c2oc(c1C(=O)OC)C(=O)N1CCC[C@H]1Cn1nncc1CN(Cc1ccccc1)C(=O)N[C@H](CO)CC2`, the z-score in [1] was 1.53 (inactive); in [3] it was 0.834 (inactive); in [4], 0.609 (inactive); in assay [5], -0.418 (inactive); in assay [6], 0.924 (inactive); in assay [7] it was 0.429. The z-score in [8] was -0.521 (inactive); in assay [9], 0.556 (inactive); in assay [10], 1.19; in assay [11], -0.0989; in assay [12], -0.723; in [13] it was 0.436. The z-score in assay [14] is 0.829; in assay [15], 0.394; in [16] it was 0.488; in assay [17], 0.172 (inactive); in [18], -0.136; in assay [19], -0.882. In assay [20], the z-score was 0.744 (inactive). The composite z-score in [2] amounted to 0.0429.
On to `COc1cc2c(cc1O)C(c1cccs1)N(Cc1sc3ccccc3c1Cl)CC2` (stereo not given), for which the z-score is -1.49 (inactive) in assay [1]; 10.4 (active) in assay [3]; 3.63 (inactive) in [4]; -0.333 (inactive) in assay [5]; 2.24 (inactive) in assay [6]; -0.511 in assay [7]. Further, the z-score in assay [8] is -3.92 (inactive); in assay [9], -2.48 (inactive); in [10], -3.48; in assay [11], -3.77; in assay [12], 0.623; in [13], -4.6. The z-score was -3.27 in [14]; -4.2 in assay [15]; -3.1 in assay [16]; -0.197 (inactive) in assay [17]; -0.894 in assay [18]; -0.194 in [19]. Also, the z-score in assay [20] is -0.403 (inactive). This compound also showed a composite z-score in assay [2] of 0.0479.
Take `Nc1cc(Br)ccc1C(=O)O`: the z-score was 0.813 (inactive) in assay [1]; -0.319 (inactive) in assay [3]; 0.371 (inactive) in assay [4]; -0.611 (inactive) in [5]; 0.0089 (inactive) in assay [6]; 0.265 in [7]. In addition, the z-score in [8] is 0.0525 (inactive); in assay [9], -0.204 (inactive); in assay [10], 0.142; in assay [11] it was 1.51; in [12], 0.679; in [13] it was 0.264. In addition, the z-score in [14] was 1.29; in [15], 0.804; in assay [16] it was 0.799; in [17] it was 0.55 (inactive); in assay [18], 0.432; in assay [19] it was 1.54. For the same compound, in assay [20], the z-score was 0.671 (inactive). In assay [2], this compound returned a composite z-score of 0.139.
For the compound `CC(C)c1ccc(NN2C(C(O)Cc3ccccc3)C=CC3C(=O)N(c4ccccc4)C(=O)C32)cc1` (stereo not given), the z-score in [1] is -1.76 (inactive); in [3], 1.93 (inactive); in [4], 1.31 (inactive); in assay [5], 0.127 (inactive); in assay [6] it was 1.05 (inactive); in assay [7], -1.27. Moreover, the z-score in assay [8] was -0.343 (inactive); in assay [9] it was -3.62 (inactive); in assay [10], -2.69; in assay [11], -0.989; in assay [12], -0.482; in [13], 0.526. Moreover, the z-score in assay [14] was -1.06; in assay [15], -0.434; in assay [16] it was -2; in [17], -0.864 (inactive); in assay [18], 0.411; in [19], 1.51. Further, the z-score in [20] was -0.63 (inactive). In [2], this compound yielded a composite z-score of 0.181.
On to `O=C1N[C@@H](Cc2ccccc2)C(=O)N2[C@@H]1C[C@@H](C(=O)O)[C@H]2c1ccc(O)cc1`, for which the z-score in assay [1] is 1.13 (inactive); in assay [3] it was 6.71 (inactive); in [4], 1.04 (inactive); in assay [5], -2.73 (inactive); in assay [6] it was 0.595 (inactive); in assay [7], -0.0505. Also, the z-score in [8] is -6.08 (inactive); in assay [9] it was -4.88 (inactive); in [10], -2.63; in assay [11], -0.178; in assay [12] it was 0.699; in assay [13] it was -0.361. Besides, the z-score in assay [14] is -3.36; in [15], 0.293; in [16], 0.873; in assay [17] it was 0.649 (inactive); in assay [18], 0.201; in assay [19], -0.75. Further, in assay [20], the z-score was -0.182 (inactive). The composite z-score in assay [2] stood at 0.47.
On to `C=C(COC)/C(=C/C[C@H](OC(C)=O)c1cccc(OCCO)c1)c1cnc2ccccc2c1`, for which the z-score was -0.339 (inactive) in assay [1]; 15.2 (active) in assay [3]; 2.65 (inactive) in assay [4]; 1.41 (inactive) in assay [5]; 0.872 (inactive) in assay [6]; -0.512 in assay [7]. Further, the z-score in [8] was 0.373 (inactive); in assay [9] it was 0.228 (inactive); in assay [10], -0.167; in [11] it was 0.858; in [12] it was 1.01; in assay [13], 0.455. Further, the z-score in [14] was -2.78; in [15], -0.114; in [16], 0.713; in [17], -0.437 (inactive); in [18] it was 0.23; in assay [19], -0.0946. In assay [20], the z-score was 0.127 (inactive). This compound gave a composite z-score in assay [2] of 0.0999.
For the compound `C=C(CCCC)/C(=C/C[C@H](OC(C)=O)c1ccc(OCCO)cc1)c1cc(C(=O)OC)ccc1OC`, the z-score was 0.564 (inactive) in assay [1]; 24.5 (active) in assay [3]; 7.58 (inactive) in assay [4]; 2.3 (inactive) in assay [5]; 1.48 (inactive) in assay [6]; 0.376 in [7]. Moreover, the z-score in assay [8] is -0.338 (inactive); in [9], -0.759 (inactive); in assay [10], -1.56; in [11], 0.899; in assay [12], 1.18; in [13] it was 1.74. Besides, the z-score is -2.88 in assay [14]; -1.83 in [15]; 2.2 in assay [16]; 0.151 (inactive) in [17]; -0.864 in assay [18]; -0.957 in [19]. Further, the z-score in assay [20] is 1.09 (inactive). The composite z-score in [2] was -0.0378.
Turning to `CCOC(=O)C[C@H]1[C@H](OC(=O)c2ccc(-c3ccccc3)cc2)[C@@H](NC(=O)Cc2ccc(OC)cc2)c2cc(OCCCO)ccc2N1C(=O)Cc1ccc(OC)cc1`, the z-score is 1.07 (inactive) in assay [1]; 4.29 (inactive) in [3]; 0.4 (inactive) in [4]; 0.222 (inactive) in [5]; 0.211 (inactive) in [6]; 0.911 in assay [7]. Further, the z-score in [8] is 0.818 (inactive); in [9], -0.868 (inactive); in assay [10] it was 1.52; in assay [11], 0.368; in [12] it was 0.0052; in [13], 0.834. For the same compound, the z-score in assay [14] is 0.191; in assay [15], -0.102; in [16] it was 2.01; in [17] it was 0.262 (inactive); in assay [18] it was -0.198; in assay [19], -0.128. Moreover, the z-score in assay [20] is 0.207 (inactive). Also, in assay [2], the composite z-score was -0.0348.

Values taken from PubChem BioAssay.
